The values below come from article PMC3218832.

Holding throughout (assay): protein binding microarray; high values mean tight binding
Settings in all cases: dsDNA, one strand shown

The target of test [1] is RELARELA (p65 homodimer) (Homo sapiens, UniProt Q04206 1-307).
Test [2] has as its target p50p50 homodimer (Homo sapiens, UniProt P19838 7-356).
In test [3] the target is T1, p52p52 homodimer (Homo sapiens, UniProt Q00653 4-332).
T1 sequence: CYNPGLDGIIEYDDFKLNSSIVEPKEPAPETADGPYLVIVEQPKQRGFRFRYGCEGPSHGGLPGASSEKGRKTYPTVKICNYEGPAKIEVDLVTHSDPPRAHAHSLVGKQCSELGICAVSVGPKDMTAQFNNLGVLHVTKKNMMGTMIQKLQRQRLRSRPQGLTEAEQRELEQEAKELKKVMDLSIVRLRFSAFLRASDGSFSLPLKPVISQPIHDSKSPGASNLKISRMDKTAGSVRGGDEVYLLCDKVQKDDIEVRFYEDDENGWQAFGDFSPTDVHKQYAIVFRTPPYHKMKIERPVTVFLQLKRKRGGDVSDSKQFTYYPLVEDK

In test [4] the target is RELA (p65) subunit of heterodimer;p50 subunit (Homo sapiens;Homo sapiens, UniProt Q04206;P19838 1-307;7-356).
The target in test [5] is RELA (p65) subunit of heterodimer;p52 subunit (Homo sapiens;Homo sapiens, UniProt Q04206;Q00653 1-307;4-332).
Test [6] deals with RELB subunit;p50 subunit (Homo sapiens;Homo sapiens, UniProt Q01201;P19838 120-401;7-356).
In test [7] the target is T2, RELB subunit;p52 subunit (Homo sapiens;Homo sapiens, UniProt Q01201;Q00653 120-401;4-332).
T2 sequence 1: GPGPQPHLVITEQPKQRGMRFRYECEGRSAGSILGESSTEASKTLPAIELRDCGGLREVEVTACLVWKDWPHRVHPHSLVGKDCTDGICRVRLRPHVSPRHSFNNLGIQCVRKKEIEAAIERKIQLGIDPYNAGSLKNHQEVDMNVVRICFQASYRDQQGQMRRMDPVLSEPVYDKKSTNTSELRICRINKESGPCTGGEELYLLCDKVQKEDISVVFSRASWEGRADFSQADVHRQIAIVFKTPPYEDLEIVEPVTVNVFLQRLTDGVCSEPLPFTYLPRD
T2 sequence 2: T1 sequence

For test [8], the target named is C-Rel subunit;p50 subunit (Homo sapiens;Homo sapiens, UniProt Q04864;P19838 1-285;7-356).
Test [9] deals with T3, C-Rel subunit;p52 subunit (Homo sapiens;Homo sapiens, UniProt Q04864;Q00653 1-285;4-332).
T3 sequence 1: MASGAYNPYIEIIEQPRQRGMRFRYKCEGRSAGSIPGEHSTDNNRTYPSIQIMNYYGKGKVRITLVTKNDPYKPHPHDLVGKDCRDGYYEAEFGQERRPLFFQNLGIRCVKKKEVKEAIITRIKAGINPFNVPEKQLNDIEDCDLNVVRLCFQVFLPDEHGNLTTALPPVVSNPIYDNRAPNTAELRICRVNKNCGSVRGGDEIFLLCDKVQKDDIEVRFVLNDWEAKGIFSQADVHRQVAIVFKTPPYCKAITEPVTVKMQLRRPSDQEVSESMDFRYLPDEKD
T3 sequence 2: T1 sequence

Sequence of RELA (p65) subunit of heterodimer;p50 subunit (Q04206 1-307, chain 1 of 2): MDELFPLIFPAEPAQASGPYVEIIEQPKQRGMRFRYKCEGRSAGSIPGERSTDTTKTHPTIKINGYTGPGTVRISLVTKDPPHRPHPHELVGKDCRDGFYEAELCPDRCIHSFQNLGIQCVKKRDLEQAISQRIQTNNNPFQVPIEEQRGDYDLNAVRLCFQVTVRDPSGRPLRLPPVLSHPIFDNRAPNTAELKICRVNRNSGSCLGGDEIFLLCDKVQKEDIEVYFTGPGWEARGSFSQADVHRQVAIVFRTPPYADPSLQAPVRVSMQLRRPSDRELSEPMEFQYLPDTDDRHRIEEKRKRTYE
Sequence of RELA (p65) subunit of heterodimer;p50 subunit (P19838 7-356, chain 2 of 2): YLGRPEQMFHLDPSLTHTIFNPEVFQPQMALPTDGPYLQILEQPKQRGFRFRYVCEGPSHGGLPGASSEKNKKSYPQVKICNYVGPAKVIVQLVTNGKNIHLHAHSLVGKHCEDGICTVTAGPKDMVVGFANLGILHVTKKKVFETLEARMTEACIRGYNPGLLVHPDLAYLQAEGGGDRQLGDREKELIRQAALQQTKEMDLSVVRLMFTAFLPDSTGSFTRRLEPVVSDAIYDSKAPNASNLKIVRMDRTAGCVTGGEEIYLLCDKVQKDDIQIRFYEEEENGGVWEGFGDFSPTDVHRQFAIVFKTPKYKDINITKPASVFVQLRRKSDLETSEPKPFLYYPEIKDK
Sequence of RELARELA (p65 homodimer) (Q04206 1-307): as the sequence (Q04206 1-307, chain 1 of 2) above
Sequence of p50p50 homodimer (P19838 7-356): as the sequence (P19838 7-356, chain 2 of 2) above

Turning to GAGTGCCCCCT, the binding signal was -0.00724 z-score in [1]; 1.11 z-score in test [2]; 0.614 z-score in test [3]; 0.954 z-score in test [4]; 0.871 z-score in test [5]; 0.913 z-score in test [6]. The binding signal in test [7] stood at 1.16 z-score; in test [8], 0.836 z-score; in test [9] it was 0.745 z-score.

With GAGGAGGCCCT, the binding signal in [1] is -1.17 z-score; in [2], -1.07 z-score; in test [3] it was -0.602 z-score; in test [4], -1.02 z-score; in test [5] it was -0.973 z-score; in test [6] it was -0.68 z-score. Besides, the values for the binding signal in test [7], in test [8] and in test [9] were -0.644 z-score, -1.36 z-score and -0.766 z-score, respectively.

As for CAGATGTTCCT, the binding signal was -0.208 z-score in test [1]; -2.01 z-score in test [2]; -0.586 z-score in test [3]; -0.746 z-score in test [4]; -0.87 z-score in test [5]; -1.02 z-score in test [6]. Also, the binding signal in [7] was -0.843 z-score; in test [8], -1.15 z-score; in test [9], -0.842 z-score.

Regarding CGAATACCCCT, the binding signal was determined as 0.147 z-score in [1]; 1.13 z-score in [2]; 0.86 z-score in test [3]; 1.17 z-score in test [4]; 1.12 z-score in test [5]; 1.03 z-score in test [6]. The results for the binding signal in [7], in [8] and in test [9] were 1.63 z-score, 0.876 z-score and 0.881 z-score, respectively.

In the case of AGGGGAGTCCT, the binding signal in test [1] was found to be 0.691 z-score; in test [2], 0.962 z-score; in [3], 1.64 z-score; in test [4], 0.872 z-score; in test [5], 1.1 z-score; in [6], 0.907 z-score. Moreover, the binding signal in test [7] was determined as 0.881 z-score; in [8], 0.64 z-score; in test [9], 0.78 z-score.

As to GAATTCGCCCT, the binding signal in [1] was 0.00849 z-score; in test [2] it was -0.928 z-score; in [3], -0.505 z-score; in test [4], -0.461 z-score; in test [5] it was -0.517 z-score; in test [6], -0.698 z-score. The binding signal is -0.722 z-score in test [7], -0.531 z-score in test [8] and -0.36 z-score in test [9].

With AGGTGCGTCCT, the binding signal in [1] is -0.881 z-score; in [2] it was -0.757 z-score; in [3] it was -0.281 z-score; in test [4] it was -0.82 z-score; in test [5] it was -0.633 z-score; in [6] it was -0.695 z-score. The figures for the binding signal in test [7], in test [8] and in [9] were -0.608 z-score, -1.1 z-score and -0.46 z-score, respectively.

As to GGGTGTTCCCC, the binding signal in test [1] came out at 1.97 z-score; in test [2] it was 0.783 z-score; in test [3], 3.21 z-score; in [4] it was 2.14 z-score; in test [5] it was 2.7 z-score; in test [6], 2.21 z-score. In addition, the binding signal in test [7] came to 2.06 z-score; in test [8], 1.68 z-score; in test [9], 2.56 z-score.

Turning to CAGGGGATCCC, the binding signal in test [1] amounted to 1.59 z-score; in test [2], 1.03 z-score; in [3], 1.66 z-score; in test [4] it was 1.73 z-score; in test [5], 1.49 z-score; in test [6] it was 1.12 z-score. Moreover, the binding signal in test [7] stood at 1.18 z-score; in test [8], 0.893 z-score; in [9], 1.42 z-score.

For AGGTGGTCCCT, the binding signal in test [1] is -0.0291 z-score; in [2], 0.913 z-score; in test [3], 0.63 z-score; in [4], 0.18 z-score; in [5], 0.558 z-score; in [6], 0.666 z-score. Moreover, the binding signal came out at 0.659 z-score in test [7], 0.227 z-score in test [8] and 0.391 z-score in [9].

Consider AGGTACGCCCC, for which the binding signal in test [1] is -0.0324 z-score; in test [2], 0.221 z-score; in test [3], 0.402 z-score; in test [4], 0.321 z-score; in [5] it was 0.526 z-score; in [6], 0.233 z-score. Further, the binding signal in test [7] was 0.441 z-score; in test [8], 0.444 z-score; in test [9] it was 0.674 z-score.

With AGGATCTCCCC, the binding signal stood at 0.594 z-score in [1]; 1.02 z-score in test [2]; 0.969 z-score in test [3]; 1.28 z-score in test [4]; 1.04 z-score in test [5]; 1.22 z-score in test [6]. For the same sequence, the binding signal was 0.999 z-score in test [7], 0.853 z-score in [8] and 0.953 z-score in test [9].

Regarding GGATAGTCCCT, the binding signal in test [1] is 1 z-score; in [2], 1.18 z-score; in [3], 1.57 z-score; in test [4] it was 1.47 z-score; in test [5], 1.43 z-score; in [6], 0.994 z-score. Moreover, the binding signal was 1.65 z-score in test [7], 1.15 z-score in [8] and 1.82 z-score in test [9].

Consider GAAGAATCCCC, for which the binding signal in [1] is 1.11 z-score; in test [2] it was 1.36 z-score; in [3], 2.18 z-score; in test [4], 2.18 z-score; in [5], 1.83 z-score; in test [6], 2.29 z-score. Further, the results for the binding signal in [7], in test [8] and in test [9] were 1.85 z-score, 1.56 z-score and 1.53 z-score, respectively.

For the sequence GAGATATCCCC, the binding signal amounted to 0.294 z-score in test [1]; 1.12 z-score in test [2]; 1.16 z-score in [3]; 1.33 z-score in test [4]; 1.3 z-score in [5]; 1.08 z-score in test [6]. The binding signal in test [7] was 0.95 z-score; in [8], 0.698 z-score; in test [9], 0.964 z-score.
